Compound activity from PubChem BioAssay.
MARV entry inh: inhibitors of Marburg virus binding or cell entry | actives 1.8% (n = 300,000) | Potency, µM (doses to about 37.8 µM), for inactives: at the top dose activity change, negative = inhibition, usual class: inhibitors | Marburg virus pseudotyped entry inhibition, cell reporter | AID 540276; calls by dose curve; tested in HEK293 cells; note: potency is the fitted concentration of half-maximal effect; % is set by controls: 0 for no effect and ±100 for the full control effect
Cycloheximide cs: affects cycloheximide protein synthesis inhibition readout, counter-screen | cell reporter, cycloheximide protein synthesis inhibition counterscreen | max response, % | actives 12% (n = 300,000) | AID 2314; in the data active = max response mostly above about 13%, no sharp cut-off; inactive = mostly below about 14%; note: read at 38.3 µM for the half of the compounds with a filed dose; 0% is about no effect
FMDV antiviral: blocks foot and mouth disease virus | actives 1.2% (n = 410,000) | AID 1159524 | Potency, µM (series often up to 57.9 µM), for inactives: top-dose activity change, negative = inhibition, usual class: inhibitors | FMDV antiviral cell-based qHTS; calls by dose curve; tested in HEK293T cells; note: read-out not given here; potency is the fitted concentration of half-maximal effect; % is set by controls: 0 for no effect and ±100 for the full control effect; nearly all actives have a fitted effect of over 45% in size
Shiga inhibitor: blocks Shiga toxin action in Vero cells; AID 2315; inhibition, % at 38.7 µM; Vero cells, Shiga toxin protein synthesis inhibition reporter; actives 9.2% (n = 290,000); in the data active = inhibition mostly above about 28%, no sharp cut-off; inactive = mostly below about 43%; note: 0% is about no effect
LASV entry inh: blocks Lassa virus binding to or entry into cells | actives 1.2% (n = 300,000) | Potency, µM (titrated, usually from 37.9 µM), without a hit: at the top dose activity change, negative = inhibition, usual class: inhibitors | Lassa virus pseudotype entry inhibition, cell reporter; calls by dose curve; tested in HEK293 cells; note: potency is the fitted concentration of half-maximal effect; % is set by controls: 0 for no effect and ±100 for the full control effect; nearly all actives have a fitted effect of over 50% in size
HCV inhibitor: inhibitors of hepatitis C virus infection. Huh7.5.1 HCVcc-Cre infection, luciferase reporter, 44 h. Potency, µM (highest dose often 41.8 µM), for inactives: top-dose activity change, negative = inhibition, usual class: inhibitors. actives 3.4% (n = 340,000); active = well fitted inhibition curve with a large enough effect; inconclusive = small, poorly fitted or top-dose-only effect, or another doubt; inactive = no such curve, though single readings can be large or run the other way; note: potency is the fitted concentration of half-maximal effect; % is set by controls: 0 for no effect and ±100 for the full control effect
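Antiviral activity was scored by luciferase reporter output from cells infected with HCVcc-Cre (~0.5 moi) in presence of compound, 44 h infection period, cells seeded 1,000/well 4 h prior.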
* = called active by the depositor; u = inconclusive; x = not tested or not shown; + = active, no number; [ ] = dose if it differs, or a comment. An excerpt weighted towards active compounds, which were near 13% of everything screened.

SMILES	MARV entry inh	Cycloheximide cs	FMDV antiviral	Shiga inhibitor	LASV entry inh	HCV inhibitor
Cc1ccc(C2=CC(C)(c3ccc(C)cc3)Nc3nc(C(F)(F)F)nn32)cc1 (configuration not stated)	u	-2	-22%	-6	-24%	u
Cc1cc(NC(=O)CS(=O)(=O)c2cn(Cc3cccc(F)c3)c3ccccc23)no1	u	-2	40µM*	-11	u	u
Nc1nc(SCC(=O)c2cc3ccccc3o2)n[nH]1	x	8	42%	29	x	1%
Cc1ccnc(NC(=O)c2cc3ccccc3o2)c1	1.1µM*	x	28µM*	x	u	-26%
COC(=O)c1[nH]c2cccc(Cl)c2c1NC(=O)CN(C)C1CCCCC1	11µM*	-11	-5%	-12	-2%	u
CCNc1ccc(C(=O)OCC(=O)NC(C)c2ccccc2)cc1[N+](=O)[O-] (configuration not stated)	4%	-5	-21%	-10	-3%	u
CNS(=O)(=O)c1cc(NC(=O)c2cccc3cccnc23)ccc1C	-14%[46.1 µM]	5	7%	23	u	u
CCN(CC)S(=O)(=O)c1ccc2c(c1)nc(SCC(N)=O)n2-c1ccc(OC)cc1	-10%	0	-28%	-9	13µM*	-17%
CCOc1cnc(-c2c(-c3c(Cl)cccc3Cl)noc2C)o1	u	-4	-19%	4	u	-19%
COc1cc2cc(CN(CCO)S(=O)(=O)c3ccccc3Cl)c(=O)[nH]c2cc1OC	-20%	-10	-5%	-21	-15%	-14%
COc1cc(/C=C2/CCC/C(=C\c3cc(O)c(OC)c(Cl)c3)C2=O)cc(Cl)c1O	u	0	u	-20	u	11µM*
CCCCOCCCNCC(=O)Nc1ccc(S(N)(=O)=O)cc1	8%[46.1 µM]	3	-10%	5	-2%	-4%
O=C(CCNC(=O)Cn1ccc2ccccc2c1=O)NCc1ccc(F)cc1Cl	4%[46.1 µM]	-3	-18%	-13	-19%[46.1 µM]	2%
O=C(CSCC(=O)Nc1ccccc1)N/N=C/c1c(O)ccc2ccccc12	u	19	30%	8	26µM*	10µM*
Cc1ccc(SCCOCCN2CCc3ccccc3C2)cc1	u	-2	-17%	-5	-7%	u
Cc1cc(C)c(NC(=O)CSc2nc(C)cc(C)c2C#N)c(C)c1	1%[46.1 µM]	x	-12%	x	3%[46.1 µM]	x
CCCC(=O)c1ccc(OC(=O)c2c(-c3ccccc3Cl)noc2C)cc1	x	x	0%	x	u	x
COC(=O)c1ccc(C)c(NS(=O)(=O)c2ccc(NC(C)=O)cc2)c1	-18%	-1	4%	-16	u	-10%
O=C(Nc1ccc(Cl)cc1C(=O)c1ccccc1)c1ccccc1Br	x	x	7%	x	u	x
O=C(NC(=S)Nc1ccc(CN2CCOCC2)cc1)c1ccc(-c2cccc(Cl)c2)o1	x	1	35µM*	-2	x	14µM*
O=C(COC(=O)c1ccccc1C(=O)N1CCN(c2ccc(F)cc2)CC1)NCc1ccccc1	u	-2	25µM*	-3	u	-9%
COc1ccc(N(CC(=O)N2CCN(c3cc(C)ccc3C)CC2)S(=O)(=O)c2c(C)noc2C)cc1	22%[46.1 µM]	2	u	1	2%[46.1 µM]	u
O=C(Nc1ccc(S(=O)(=O)N2CCCCC2)cc1)C1CCCN(C(=O)c2ccc(Cl)cc2)C1 (configuration not stated)	u	-4	u	7	0.29µM*	-23%
Cc1cc(CNC(=O)COc2ccccc2)c2ccccc2n1	u	17*	-24%	80	u	-25%
COc1ccc(C2=NNC(c3cccnc3)=Nc3ccc(OC)cc32)cc1	29%[14.2 µM]	3	-7%	-11	-14%	7%
SMILES	MARV entry inh	Cycloheximide cs	FMDV antiviral	Shiga inhibitor	LASV entry inh	HCV inhibitor
CCN(CC)C(=S)SCC(=O)c1ccc(F)cc1	u	40*	62%	60*	-15%	-19%
N#C/C(=C\c1ccc(F)cc1)c1n[nH]c(Cn2cncn2)n1	2%	-2	1%	-8	u	9%
CC(=O)c1cccc(NC(=O)c2ccc3c(c2)CCN3S(=O)(=O)c2ccccc2)c1	-25%[46.1 µM]	24*	u	42	u	3%
NC(=O)c1ccsc1NC(=O)COc1ccccc1	-16%	42*	66%	86*	u	5%
O=C(NCCc1ccccc1)c1cc(-c2cccc(Cl)c2)on1	0%[46.1 µM]	x	-8%	x	-9%[46.1 µM]	x
CCOCN(C(=O)Cn1c(CC(C)C)nc2ccccc21)c1c(C)cccc1CC	u	x	-30%	x	-19%[46.1 µM]	x
CCN(CC)c1ccc(NC(=O)COc2ccc(-n3cnnn3)cc2)cc1	-20%[46.1 µM]	x	0%	x	-3%[46.1 µM]	22µM*
CC(=O)NN1C(=O)c2ccccc2NC1c1ccccc1O (configuration not stated)	7%[46.1 µM]	-4	-14%	-5	-4%[46.1 µM]	24%
CCO[C@H]1c2c(ccc3ccc(=O)oc23)OC(C)(C)[C@H]1O	x	x	1%	x	x	40%
Cc1nnc(SCC(=O)NC2CCS(=O)(=O)C2)n1Cc1ccccc1 (configuration not stated)	15%[46.1 µM]	2	7%	-11	-3%	-8%
Nc1ccc2nc(-c3cccs3)[nH]c2c1	12%	20*	x	52*	12%	u
Nc1n[nH]c(N)c1N=Nc1cccc(C(F)(F)F)c1	x	15	26%	22	x	-17%
O=C(Nc1ccc([N+](=O)[O-])cn1)c1ccc2c(c1)OCO2	u	31*	60%	68*	26%	2%
O=C(Nc1cc(Sc2nc3ccccc3s2)cc([N+](=O)[O-])c1)c1ccccc1F	u	9	-11%	-3	u	10µM*
CCn1c(SCC(=O)Nc2ccc(C(C)=O)cc2)nc2ccccc21	u	42*	26%	107*	5%	-19%
Cc1ccc(N2C(=O)c3ccccc3C2Nc2ccc(S(=O)(=O)N3CCOCC3)cc2)nc1 (configuration not stated)	-1%	7	55%	-6	x	-21%
Cc1cc(OCC(=O)Nc2cccc(S(=O)(=O)N3CCCCC3)c2)ccc1Cl	x	x	-23%	x	x	u
Cc1cc(C)c(C#N)c(OCC(=O)c2ccccc2)n1	21%[46.1 µM]	39*	-17%	35	14%	-8%
S=C(c1cn(CCOc2ccccc2)c2ccccc12)N1CCCC1	u	5	-18%	20	-23%	11µM*
COc1ccc(-c2cc(=O)[nH]c3ccccc23)cc1	x	x	-29%	x	x	u
COc1cc(N2Cc3ccccc3C2)ccc1C=O	7.9µM*	8	u	11	u	-3%
CC(C)c1ccc(NC(=O)[C@H]2O[C@@H]3OC(C)(C)O[C@@H]3[C@H]3OC(C)(C)O[C@H]32)cc1	26%[46.1 µM]	x	6%	x	10%[46.1 µM]	x
Cc1ccc(OCCOc2cccc(C=C3C(=O)NC(=O)NC3=O)c2)cc1	x	62*	-65%	93*	x	-2%
N/C(=N\OC(=O)Nc1ccc(Cl)cc1)c1ncc(C(F)(F)F)cc1Cl	13%	9	22%	-3	-19%	11%
CCCc1ccc(-c2cc(N)n[nH]2)cc1	-14%	30*	10%	27	3%	-10%
O=S(=O)(Cc1ccccc1)N1CCN(Cc2ccc(Br)cc2)CC1	9%	35*	-28%	31*	0%	x
